“And” between values parts separate entries of the source, which are not always exact repeats. Equal values may be shown once.
Columns and labels:
[1] = tested on: Botulinum neurotoxin type F light chain protease (Clostridium botulinum); test: Botulinum neurotoxin type F light chain protease inhibition, multiplex microsphere flow cytometry, validation set (AID 588459); conditions: multiplex microsphere protease substrate cleavage assay, at 10 µM, stronger effect = higher value
[2] = biological target: Botulinum neurotoxin type A (Clostridium botulinum) (UniProt P0DPI0); test: BoNT/A light chain protease inhibitors, biochemical, multiplex microsphere flow cytometry, validation set (AID 588460); conditions: at 10 µM, stronger effect = higher value
Sequence of Botulinum neurotoxin type A (Clostridium botulinum) (P0DPI0 whole entry, looked up): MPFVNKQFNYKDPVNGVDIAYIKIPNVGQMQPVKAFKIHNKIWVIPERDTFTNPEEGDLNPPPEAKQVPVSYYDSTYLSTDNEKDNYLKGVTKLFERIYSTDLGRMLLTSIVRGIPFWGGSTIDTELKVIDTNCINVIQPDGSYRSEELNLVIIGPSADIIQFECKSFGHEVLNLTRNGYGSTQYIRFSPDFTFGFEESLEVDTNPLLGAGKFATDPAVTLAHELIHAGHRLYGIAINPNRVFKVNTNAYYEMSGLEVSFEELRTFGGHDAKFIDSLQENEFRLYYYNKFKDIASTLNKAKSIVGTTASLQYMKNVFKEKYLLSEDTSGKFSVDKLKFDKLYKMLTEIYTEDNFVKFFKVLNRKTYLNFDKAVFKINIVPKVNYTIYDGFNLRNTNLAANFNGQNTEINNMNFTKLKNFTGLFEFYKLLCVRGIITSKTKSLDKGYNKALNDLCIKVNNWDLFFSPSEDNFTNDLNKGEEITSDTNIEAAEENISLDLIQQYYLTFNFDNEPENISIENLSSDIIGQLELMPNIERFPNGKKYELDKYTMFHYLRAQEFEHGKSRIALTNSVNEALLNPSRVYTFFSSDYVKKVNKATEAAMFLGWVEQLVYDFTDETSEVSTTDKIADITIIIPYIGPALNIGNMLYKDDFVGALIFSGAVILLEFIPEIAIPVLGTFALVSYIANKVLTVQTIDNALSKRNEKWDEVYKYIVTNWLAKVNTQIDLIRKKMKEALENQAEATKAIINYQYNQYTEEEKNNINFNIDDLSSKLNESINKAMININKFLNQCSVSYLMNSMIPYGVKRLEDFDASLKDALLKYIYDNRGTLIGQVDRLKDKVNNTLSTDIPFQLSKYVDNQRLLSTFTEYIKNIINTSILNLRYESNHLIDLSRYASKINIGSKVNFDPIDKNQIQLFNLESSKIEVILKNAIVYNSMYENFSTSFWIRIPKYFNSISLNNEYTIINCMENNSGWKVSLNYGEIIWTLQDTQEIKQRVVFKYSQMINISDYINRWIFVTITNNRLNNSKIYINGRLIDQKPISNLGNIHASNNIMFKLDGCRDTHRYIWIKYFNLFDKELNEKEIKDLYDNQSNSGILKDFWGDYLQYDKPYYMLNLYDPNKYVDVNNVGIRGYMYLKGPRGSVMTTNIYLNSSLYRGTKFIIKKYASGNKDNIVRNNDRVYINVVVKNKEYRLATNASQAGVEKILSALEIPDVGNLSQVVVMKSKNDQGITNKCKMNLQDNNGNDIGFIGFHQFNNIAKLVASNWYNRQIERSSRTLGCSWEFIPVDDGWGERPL

[3] = biological target: Lethal factor (Bacillus anthracis) (UniProt P15917); test: Lethal factor protease inhibitors, Bacillus anthracis, multiplex microsphere cleavage assay, validation set (AID 588461); conditions: flow cytometry, at 10 µM, stronger effect = higher value
Sequence of Lethal factor (Bacillus anthracis) (P15917 whole entry, looked up): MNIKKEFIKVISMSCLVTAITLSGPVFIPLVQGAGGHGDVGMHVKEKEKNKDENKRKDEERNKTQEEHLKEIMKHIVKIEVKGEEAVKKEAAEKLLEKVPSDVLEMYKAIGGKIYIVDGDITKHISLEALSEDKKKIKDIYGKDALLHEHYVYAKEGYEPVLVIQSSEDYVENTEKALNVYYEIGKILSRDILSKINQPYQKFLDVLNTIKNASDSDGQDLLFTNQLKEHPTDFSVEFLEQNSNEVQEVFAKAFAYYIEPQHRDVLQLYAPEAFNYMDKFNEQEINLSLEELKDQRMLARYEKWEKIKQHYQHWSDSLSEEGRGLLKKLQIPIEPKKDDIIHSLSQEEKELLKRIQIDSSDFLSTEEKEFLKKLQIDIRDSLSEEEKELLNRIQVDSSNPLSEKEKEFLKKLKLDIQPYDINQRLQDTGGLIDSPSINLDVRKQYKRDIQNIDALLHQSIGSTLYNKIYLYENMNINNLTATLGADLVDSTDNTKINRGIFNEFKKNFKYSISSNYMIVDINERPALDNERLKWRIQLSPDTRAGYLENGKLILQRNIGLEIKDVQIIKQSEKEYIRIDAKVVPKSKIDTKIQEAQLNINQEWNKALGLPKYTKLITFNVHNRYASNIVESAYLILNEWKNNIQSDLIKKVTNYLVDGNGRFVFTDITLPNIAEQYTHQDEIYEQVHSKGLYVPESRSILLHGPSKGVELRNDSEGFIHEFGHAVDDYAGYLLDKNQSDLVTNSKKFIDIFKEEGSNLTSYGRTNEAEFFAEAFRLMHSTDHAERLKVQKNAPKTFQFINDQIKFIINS

Measured: inhibition

O=C(/C=C/c1ccco1)Nc1ccccc1C(=O)O
inactive: [1] 0.9% | [2] -0.2% | [3] 1.7%

COc1cc(C=NCC2OCCc3ccccc32)cc(OC)c1 (configuration not stated)
inactive: [1] 5.8% | [2] 0.3% | [3] 3.3%

COc1ccc(C2NC(=O)c3ccccc3O2)c(OC)c1OC (configuration not stated)
inactive: [1] -2.1% | [2] -0.5% | [3] 2.9%

Cc1csc(-c2coc3cc(O)cc(C)c3c2=O)n1
inactive: [1] 0.3% | [2] 1.7% | [3] 0.3%

COc1cc(NS(=O)(=O)c2ccc(N)cc2)nc(OC)n1
inactive: [1] 1.2% | [2] 1.1% | [3] 0.1%

Fc1cc(F)cc(NC(=S)NCCCN2CCOCC2)c1
inactive: [1] 0.9% | [2] -0.7% | [3] -2.9%

Cc1ccc2ncnc(NCCCCCC(=O)O)c2c1
inactive: [1] 1.7% | [2] -1.1% | [3] -4.7%

COC1=CC(=O)CC(C)C12Oc1c(Cl)c(OC)cc(OC)c1C2=O (configuration not stated)
inactive: [1] -0.7% | [2] -0.1% | [3] -1.8%

Cc1cc(=O)oc2c(CN(C)Cc3ccccc3)c(O)ccc12
inactive: [1] -0.2% | [2] -0.7% | [3] -3.4%

Cc1cn([C@H]2C[C@H](N=[N+]=[N-])[C@@H](CO)O2)c(=O)[nH]c1=O
inactive: [1] 2.4% | [2] 0.2% | [3] -2.8%

CN/C(=C/[N+](=O)[O-])NCCSCc1ccc(CN(C)C)o1
inactive: [1] 0.1% | [2] 0.1% | [3] -7.4%

CCOc1ccc2[nH]c3c(=O)n(CCc4ccc(OC)cc4)cnc3c2c1
inactive: [1] 1.7% | [2] 2% | [3] 0.2%

COc1cccc2c1OCC1COc3c(c(=O)n(C)c(=O)n3C)C21 (configuration not stated)
inactive: [1] 1.5% | [2] 0.5% | [3] 0.2%

Cc1cnc(N)c2c(=O)oc3ccccc3c12
inactive: [1] 1.3% | [2] 0.4% | [3] -4.6%

O=C1OC(c2ccc(O)cc2)(c2ccc(O)cc2)c2ccccc21
inactive: [1] -0.3% | [2] -0.8% | [3] -3.6%

COc1ccc(-c2onc(C)c2-c2ccc(C(=O)OC(C)C)o2)c(O)c1
inactive: [1] 1.1% | [2] 0.9% | [3] 0.9%

COc1cc(CNCc2ccc(OC)c(OC)c2OC)cc(OC)c1
inactive: [1] 0.5% | [2] -0.7% | [3] 5.3%

COc1ccc(NC(=O)N2CCCCC2c2cccnc2)cc1 (configuration not stated)
inactive: [1] 2.7% | [2] 0.7% | [3] -0.9%

CNCCCN1c2ccccc2CCc2ccccc21
inactive: [1] -0.9% | [2] -0.6% | [3] 3.8%

NC(CO)C(=O)NNCc1ccc(O)c(O)c1O (configuration not stated)
inactive: [1] -15.8% | [2] -11.2% | [3] -25.4%

C/C=C(/C(=C/C)c1ccc(O)cc1)c1ccc(O)cc1
inactive: [1] -1.2% | [2] -0.3% | [3] 3.5%

CCn1c2ccccc2c2cc(CC(N)=O)ccc21
inactive: [1] -5.5% | [2] -0.6% | [3] -0.1%

COc1ccc(NC(=O)Nc2ccc(C(C)C)cc2)cc1
inactive: [1] 2.7% | [2] 1.5% | [3] 5.7%

COc1ccc(S(=O)(=O)NCc2ccco2)c2ccccc12
inactive: [1] 4.7% | [2] 0.4% | [3] 1%

CC(=O)c1cccc2c(O)c(C3=Nc4ccccc4C3=O)[nH]c12
inactive: [1] -2.1% | [2] 0.6% | [3] 6.7%

COc1c2occc2c(OC)c2c(=O)cc(C(F)(F)C(F)(F)F)oc12
inactive: [1] 2.3% | [2] 0.5% | [3] 0.4%

COc1cc(CNCCc2c[nH]c3ccccc23)cc(Cl)c1OCC(N)=O
inactive: [1] -3.4% | [2] 0% | [3] -5.2%

CC(=O)N=c1sc(S(N)(=O)=O)nn1C
inactive: [1] 4.1% | [2] 0.8% | [3] 4.2%

NS(=O)(=O)c1cc2c(cc1C(F)(F)F)NC(Cc1ccccc1)NS2(=O)=O (configuration not stated)
inactive: [1] 2.4% | [2] 1.4% | [3] 3.5%

Cc1ccc(C(=O)COC(=O)c2cccc(N3C(=O)c4c(C)nc5ccccc5c4C3=O)c2)cc1C
inactive: [1] -1.2% | [2] -1.1% | [3] -0.1%

COc1cc(C(=O)CCN2CCC(c3ccccc3)C2)cc(OC)c1OC (configuration not stated)
inactive: [1] 0.2% | [2] 1.9% | [3] 6.6%

CC(=O)NCCCCCCNC(C)=O
inactive: [1] 5.8% | [2] 2.3% | [3] 10.8%

COc1cc(SC)ccc1C(=O)NC(C)C
inactive: [1] 2.9% | [2] 2.2% | [3] 0.8%

CC(=O)c1cccc(NC(=O)N[C@@H](CC(C)C)C(=O)O)c1
inactive: [1] -0.3% | [2] -1.7% | [3] -2.8%

COc1cc(C(=O)NCCc2c[nH]c3ccccc23)ccc1OCc1c(C)noc1C
inactive: [1] 3.6% | [2] -1.7% | [3] 0.2%

CCOC(=O)N1CCc2[nH]c3ccc(C)cc3c2C1
inactive: [1] -1.2% | [2] -1.6% | [3] 1.9%

c1ccc(CN(CC2=NCCN2)c2ccccc2)cc1
inactive: [1] 5.3% and 2.2% | [2] 1.1% and 0.4% | [3] -3.2% and 1.4%

CC(=O)c1c[nH]c2ccc(C)cc2c1=O
inactive: [1] -1.7% | [2] -0.6% | [3] -1.2%

COc1ccc(C2=CC(=O)C=CC2=O)cc1
inactive: [1] -4.7% | [2] -1.3% | [3] -4.1%

CC(C)NC(=O)c1ccc(C(C)C)cc1
inactive: [1] -2.3% | [2] -1.2% | [3] -2.8%

C[C@]12CCC(=O)C=C1CC[C@@H]1[C@@H]2C(=O)C[C@@]2(C)[C@H]1CC[C@]2(O)C(=O)CO
inactive: [1] -4.6% | [2] -1.7% | [3] -0.3%

CCn1ccnc1CN(C)Cc1cn(-c2cccc(C)c2)nc1-c1cccc(F)c1
inactive: [1] 0.6% | [2] -0.3% | [3] -3.5%

C1COC(NC(C2CC2)C2CC2)=N1
inactive: [1] 3% | [2] -0.1% | [3] -5%

O=c1cc(-c2ccc3c(c2)OCCO3)oc2ccc(Cl)cc12
inactive: [1] 0.8% | [2] -0.6% | [3] 0.9%

CC(=O)OCC(=O)C1=CCC2C3CCC4=CC(=O)C=CC4(C)C3(F)C(OC(C)=O)CC12C (configuration not stated)
inactive: [1] 0.8% | [2] -0.6% | [3] 2.4%

CCn1nc(C(=O)O)c(=O)c2cc3c(cc21)OCO3
inactive: [1] 5.7% | [2] 0.6% | [3] 0.2%

CCN1C(=O)C(CC(=O)Nc2ccc(F)cc2)N(Cc2ccco2)C1=S (configuration not stated)
inactive: [1] -2.9% | [2] -2.8% | [3] -7.4%

O=C(O)CCSc1nc2ccccc2s1
inactive: [1] -0.7% | [2] -1.2% | [3] -9.8%

O=C(O)c1cc2cc(Cl)cc(Cl)c2oc1=O
inactive: [1] -2.3% | [2] 0.4% | [3] 1.1%

CC(=O)OC[C@H]1O[C@@H](Sc2cccc3cccnc23)[C@H](OC(C)=O)[C@@H](OC(C)=O)[C@H]1OC(C)=O
inactive: [1] -3.9% | [2] -0.4% | [3] 0.7%

CC(=O)Nc1nnc(S(N)(=O)=O)s1
inactive: [1] 5.4% | [2] -0.3% | [3] -2.6%

CC(=O)Nc1ccccc1C(=O)C(=O)Nc1ccccc1
inactive: [1] 2.1% | [2] 0.9% | [3] -1.5%

CNCCC=C1c2ccccc2CCc2ccccc21
inactive: [1] -4.9% | [2] 0.2% | [3] -5.8%

O=C(NC(=S)N1CCCCC1)c1cccnc1
inactive: [1] 1.2% | [2] 1% | [3] -4.6%

CCc1cccc2c3c([nH]c12)C(CC)(CC(=O)O)OCC3 (configuration not stated)
inactive: [1] -3.9% | [2] -0.3% | [3] -0.8%

COc1ccc(/C=C/C(=O)c2cc3cccc(OC)c3oc2=O)cc1
inactive: [1] 2.3% | [2] 2.8% | [3] 8.8%

OC[C@H]1O[C@@H](n2cnc3c(Nc4ccccc4)ncnc32)[C@H](O)[C@@H]1O
inactive: [1] 1.4% | [2] -0.2% | [3] -2.1%

CCCCN1C[C@H](O)[C@@H](O)[C@H](O)[C@H]1CO
inactive: [1] 1.9% | [2] -1% | [3] 0.7%

COc1ccccc1Oc1c(C)oc2c(CN3CCN(CCO)CC3)c(O)ccc2c1=O
inactive: [1] -2.3% | [2] -1.2% | [3] 1.4%

COc1ccc(CC(=O)Nc2cccc(C(=O)Nc3ccccc3C(=O)O)c2)cc1OC
inactive: [1] -5.3% | [2] -3.3% | [3] 1.8%

Cc1ccc2c(c1)c1c3n2CCCN(Cc2ccccc2)C3CCC1 (configuration not stated)
inactive: [1] -0.2% | [2] -0.1% | [3] -3%

CCC(C)n1ncn(-c2ccc(N3CCN(c4ccc(OCC5COC(Cn6cncn6)(c6ccc(Cl)cc6Cl)O5)cc4)CC3)cc2)c1=O (configuration not stated)
inactive: [1] 2.7% | [2] -0.4% | [3] 4.4%

COc1cc(C2C(C(C)=O)=C(O)C(=O)N2c2ccc(C)cc2)ccc1O (configuration not stated)
inactive: [1] -1.4% | [2] 0.2% | [3] 0%

CCCOc1ccc(-c2cc(C(=O)NCC3CCCO3)c3ccccc3n2)cc1 (configuration not stated)
inactive: [1] -0.2% | [2] -0.7% | [3] -5.1%

Source: PubChem BioAssay
